VLA-4 inh – inhibition in a human VLA-4 binding assay. P13612. VLA-4 expressing cells, ligand binding flow cytometry. inhibition, % (about 7 µM as worked out from the volumes in the protocol). actives 0.2% (n = 330,000). AID 2557; in the data active = inhibition above about 50%
GASC-1 inh – inhibitors of human GASC-1 (JMJD2C) demethylase; Q9H3R0; GST-JMJD2C(1-420) H3K9me3 demethylation, DELFIA europium; inhibition, % at 2.35 µM; actives 0.069% (n = 330,000); AID 2099;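 active = more than half of a compound's replicate wells show inhibition beyond 50%, single wells judged on their own value; inconclusive = some, but no more than half, of replicates pass 50% inhibition; inactive = no replicate passes 50% inhibition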;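 also: signal counts dimethyl H3K9 product captured on neutravidin plate; 0% = median of DMSO wells and 100% = 0.3 times that DMSO median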
Target sequence (Q9H3R0 1-420 limits assumed): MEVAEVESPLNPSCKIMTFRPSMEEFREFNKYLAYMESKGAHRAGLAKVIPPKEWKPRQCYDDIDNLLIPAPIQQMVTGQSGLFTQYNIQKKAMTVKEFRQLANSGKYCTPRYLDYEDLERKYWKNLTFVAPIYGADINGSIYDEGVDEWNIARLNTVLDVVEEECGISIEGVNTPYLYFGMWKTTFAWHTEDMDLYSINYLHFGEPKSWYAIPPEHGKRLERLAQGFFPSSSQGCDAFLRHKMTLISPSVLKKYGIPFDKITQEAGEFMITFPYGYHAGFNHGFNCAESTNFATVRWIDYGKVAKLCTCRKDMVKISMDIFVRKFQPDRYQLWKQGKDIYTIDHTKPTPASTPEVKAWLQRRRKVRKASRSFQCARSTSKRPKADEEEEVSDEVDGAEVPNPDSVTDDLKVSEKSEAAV
PREPL inh – human PREPL enzyme inhibition; inhibition, % at 5.96 µM; AID 2751; recombinant PREPL, fluorescence polarization activity-based probe; actives 0.68% (n = 320,000); in the data active = inhibition above about 43%;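 also: 0% = enzyme with DMSO and 100% = wells lacking enzyme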
GRK2 aptamer HTS – human GRK2 inhibition via aptamer displacement; P25098; bead flow cytometry, FAM-aptamer displacement from GRK2; inhibition of aptamer binding, % at 10 µM; actives 0.59% (n = 330,000); AID 488847;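 active = inhibition of aptamer binding above 40%, roughly 3 SD of noise, on plates passing a quality check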;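 also: median bead fluorescence of bound FAM aptamer so fluorescent compounds give negative values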
Pemphigus Ab inh – inhibitors of pemphigus antibody binding to human desmoglein-3. binding (percent of control), % at 10 µM. P32926. DSG3-coupled beads, scFv-anti-DSG3-GFP binding, flow cytometry; stronger effect = lower value. actives 0.48% (n = 310,000);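 active = binding more than 3 SD below its plate's average and above zero; inconclusive = below that plate limit but binding exactly zero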;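 also: hits lower antibody fragment binding to DSG3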
GRK2 CP1 – confirmation of human GRK2 inhibitors displacing RNA aptamer; actives 4% (n = 2,000); aptamer displacement, % at 10 µM; bead-bound GRK2, FAM-aptamer displacement, flow cytometry; shares compounds with GRK2 aptamer HTS; AID 504451;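 active = aptamer displacement above 40%, near three times the noise of non-fluorescent compounds, on plates passing quality checks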;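 also: negative values mostly reflect intrinsic compound fluorescence rather than true enhancement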
Aptamer quench SP – counter-screen for GRK2 aptamer inhibitors: fluorescent aptamer quenchers. Carboxyfluorescein RNA aptamer on beads, flow cytometry quenching; stronger effect = lower value. 2,000 tested, under 10 active. shares compounds with GRK2 aptamer HTS. fluorescence response (% of DMSO), % at 10 µM;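 active = compounds that quench the bead-bound fluorescent RNA probe, cutting fluorescence to under half of the solvent control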;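 also: counterscreen run without GRK2 so only probe quenching by compound is measured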
GRK2 confirm 2 – confirmation of human GRK2 inhibitors binding RNA aptamer site; shares compounds with GRK2 aptamer HTS; bead-bound GRK2, FAM-aptamer displacement, flow cytometry; inhibition of aptamer binding, % at 10 µM; 360 tested, under 10 active; AID 504782;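 active = inhibition of aptamer binding above 40%, about triple the noise seen with nonglowing compounds, on plates passing quality control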;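 also: negative values mostly come from compounds that fluoresce themselves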
FAM quench SP – counter-screen for GRK2 binding hits: quenchers of fluorescent RNA aptamer; shares compounds with GRK2 aptamer HTS; carboxyfluorescein RNA aptamer beads, flow cytometry quenching; stronger effect = lower value; fluorescence response vs DMSO, % at 10 µM; 360 tested, under 10 active; AID 588494;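 active = response vs DMSO under 50%, meaning signal dropped by over half, treated as fluorescence quencher; inconclusive = no clear call, values can overlap the other calls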;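 also: labelled aptamer on streptavidin beads without GRK2 as a quench counter-screen; 100% = bead fluorescence of DMSO wells and lower means quenching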
Starred values were filed as active, the others as inactive; i = inactive; ? = inconclusive; · = no result shown. Compounds with a hit are over-represented: about 1.6% of the library has one in this group of screens.

SMILES	VLA-4 inh	GASC-1 inh	PREPL inh	GRK2 aptamer HTS	Pemphigus Ab inh	GRK2 CP1	Aptamer quench SP	others
O=C1C2CCCN2C(=O)N1CCCCN1CCN(c2cccc(Cl)c2)CC1 (stereo not drawn)	24	-2	21	100*	90	·	·	GRK2 confirm 2=3;FAM quench SP=99
COc1ccc(Cl)cc1C(=O)Nc1cccc(-c2ccc3nncn3n2)c1	-7	-2	5	60*	95	17	96
CCn1c(N)[n+](CC(=O)Nc2ccc(SC(F)F)cc2)c2ccccc21	-3	2	-5	0	93	·	·
O=C(Nc1ccccc1C(=O)NC(Cc1ccccc1)C(=O)NC1CCCCC1)c1ccccc1 (stereo not drawn)	2	1	-4	10	99	·	·
O=C(c1ccc(Cl)cc1[N+](=O)[O-])N1CCN(c2ccccn2)CC1	5	4	17	82*	104	-5	102
O=C(c1cc(S(=O)(=O)N2CCOCC2)ccc1F)N(Cc1nnc(-c2ccccc2Cl)o1)C1CC1	-6	1	24	1	101	·	·
Fc1ccc2cnc(-c3ccccc3F)cc2c1	-12	-3	11	3	105	·	·
C=CCn1c(C)cc(-c2csc(NC)n2)c1C	·	·	·	·	85	·	·
CCOCCCNc1ncnc2c1nc1n2CCCC1	-4	-2	·	0	?	·	·
COC1CCCN(C(=O)c2cccc(OC3CCN(S(C)(=O)=O)CC3)c2)C1 (stereo not drawn)	3	1	6	4	99	·	·
Cc1cc(C)c(NC(=O)COC(=O)c2cccc3c2C(=O)c2ccccc2C3=O)c(C)c1	-5	3	26	2	98	·	·
CCOc1cc(C)c(S(=O)(=O)Nc2ccc(Cl)cn2)cc1C	0	6	0	46*	·	·	·	GRK2 confirm 2=-1;FAM quench SP=101
CC(c1nnc(SCC(=O)Nc2cccnc2Cl)n1Cc1ccccc1)N(C)C (stereo not drawn)	13	-8	4	99*	84	3	91
CC(C)c1nc(CNC(=O)C2CCC(=O)N(Cc3ccc(Cl)cc3)C2)no1 (stereo not drawn)	2	-17	3	3	98	·	·
O=S(=O)(c1cccc(Cl)c1Cl)N1CCCCC1	5	17	0	82*	99	0	101
O=C(NCc1ccccn1)C1CC(c2ccccc2O)=NO1 (stereo not drawn)	11	19	-2	1	80	·	·
Cc1cc(=O)[nH]c(N/N=C/C(C)c2ccccc2)n1 (stereo not drawn)	-3	9	-2	3	88	·	·
Cc1ccc(NC(=O)CNC(=O)C2CCCCC2)nc1	0	3	-5	63*	102	-1	105
CC(CNc1nc2ccccc2n2cnnc12)c1ccccc1 (stereo not drawn)	5	13	-47	42*	98	-3	103
CC(C)C(=O)N(c1ccc(F)cc1)C1C=CS(=O)(=O)C1 (stereo not drawn)	5	9	4	0	101	·	·
CSCCC(NC(=O)c1cc(S(=O)(=O)N2CCOCC2)ccc1C)c1nc2ccccc2[nH]1 (stereo not drawn)	·	·	·	·	96	·	·
O=C(CNS(=O)(=O)c1ccc(Cl)c(C(F)(F)F)c1)NC1CCCCCC1	37	-3	11	43*	79	·	·	GRK2 confirm 2=13;FAM quench SP=100
Cc1cc(OC(C)C(=O)N2C[C@H]3C[C@@H](C2)c2cccc(=O)n2C3)c2c(C)c(C)c(=O)oc2c1 (stereo partly drawn)	-5	10	0	2	101	·	·
O=C(COC(=O)c1ccccc1O)NC12CC3CC(CC(C3)C1)C2	17	-3	12	0	·	·	·
Cc1cccc2cc(C3CC(c4ccco4)=NN3C(=O)CCC(=O)O)c(Cl)nc12 (stereo not drawn)	7	2	-4	2	105	·	·
SMILES	VLA-4 inh	GASC-1 inh	PREPL inh	GRK2 aptamer HTS	Pemphigus Ab inh	GRK2 CP1	Aptamer quench SP	others
O=C1c2ccccc2C(=O)c2c(O)c(O)cc(O)c21	-26	·	19	0	90	·	·
CCc1ccc(/C([O-])=C(/C(=S)NCCN2CCOCC2)[n+]2ccccc2)cc1	-3	-9	9	72*	96	-5	104
C[C@H]1CN=C(N(C)C)N1CCCC1CCCC1	30	11	15	42*	110	-5	100
CN(O)/C=N/C(=S)Nc1ccc(Cl)cc1Cl	-3	13	0	9	102	·	·
O=C1Nc2ccccc2SC1=Cc1ccccc1	·	·	·	·	104	·	·
COc1cccc(OC)c1C(=O)NCCOc1cc(C)cc(C)c1	-2	-10	-11	0	115	·	·
Fc1ccc(NC(=S)Nc2cccnc2)cc1	10	13	7	3	104	·	·
C[C@H]1[C@H](c2ccccc2)C[C@@H](C(=O)O)C1(C)C	1	0	-4	0	102	·	·
Cc1ccc(Cl)cc1NC(=O)COC(=O)c1ccccc1O	4	2	14	85*	94	-5	98
COc1ccc2nc(NC(=O)CSc3nnnn3C3CCCCC3)sc2c1	12	-5	-1	51*	103	-3	101
Cc1coc2c(C)c3oc(=O)c(CCC(=O)N4CCC(C(=O)NCCCC(=O)O)(c5ccccc5)CC4)c(C)c3cc12	12	14	0	3	104	·	·
Cc1ccc(C(=O)N2CCN(c3cccc(C)c3C)CC2)cc1S(=O)(=O)N1CCOCC1	4	1	27	1	115	·	·
CCOC(CNc1ncnc2sc(-c3ccccc3)cc12)OCC	11	30	14	48*	103	0	98
CSc1ncccc1C(=O)NNC(=O)c1ccc(NS(=O)(=O)c2cccs2)cc1	4	8	-8	2	100	·	·
Cc1nc(NC(=O)COC(=O)C2=NNC(=O)CC2)c(Cl)cc1Cl	1	3	8	55*	83	0	94
Cc1ccc2cc(CN(Cc3nnnn3Cc3ccco3)CC3CCCO3)c(=O)[nH]c2c1C (stereo not drawn)	-8	11	19	64*	99	-13	104
Cc1cccc(N=CC=C2OC(C)(C)C(C)(C)O2)c1	8	6	-6	11	130	·	·

Screening results from PubChem BioAssay.
